These results are taken from PubChem BioAssay (NCI).

Holding throughout (assay): NCI-60 one-dose screen, 48 h (100 = growth as untreated, 0 = no growth, -100 = all killed)
Holding throughout (details): 10 µM unless noted

The subject of test [1] is SK-MEL-2 melanoma.
In test [2] the test system is SN12C renal.
The test system of test [3] is UO-31 renal.
In test [4] the test system is TK-10 renal.
Test [5] deals with ACHN renal.
The subject of test [6] is CAKI-1 renal.
The test system of test [7] is A498 renal.
Test [8] deals with CCRF-CEM leukemia.
Test [9] has as its system MOLT-4 leukemia.

SMILES strings stand for the structures. Where “and” joins values, the source holds several entries; their conditions need not be identical. Equal values may be shown once. This is part of a sample that, as a whole, favours compounds with a hit. Of some 83,000 tested, about 20% had one in any assay.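 Results are percent growth after 48 hours of single-concentration exposure. 100 means growth as in untreated cells, lower positive values show inhibition; negative values down to -100 show cell death.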 Calls of active or inactive are those of the source. The calls were made as follows: active = growth percent below 10; inactive = the rest.

Take `Cc1cc(=NO)cc(C)n1O`: the growth in test [1] is 113% (inactive); in test [2], 100% (inactive); in [3], 101% (inactive); in [4], 84.7% (inactive); in [5], 117% (inactive); in [6], 109% (inactive). The growth in test [7] was 93.9% (inactive); in [8], 80.9% (inactive); in [9], 96.6% (inactive).
Regarding `O=[N+]([O-])c1cccc2ccc(N/N=C/c3ccccc3O)nc12`, the growth is 149% (inactive) and 75% (inactive) in [1]; 96.4% (inactive) and 98.5% (inactive) in test [2]; 26.6% (inactive) and 64.3% (inactive) in [3]; 68.4% (inactive) and 103% (inactive) in test [5]; 80.3% (inactive) in test [6]; 92.8% (inactive) and 95% (inactive) in [7]. The growth in test [8] is 3.42% (active) and 86.9% (inactive).
Regarding `COc1ccc([N+](=O)[O-])cc1OC`, the growth in test [1] is 123% (inactive) and 103% (inactive); in test [2], 99.6% (inactive) and 108% (inactive); in [3], 76.2% (inactive) and 99.1% (inactive); in test [4], 98.9% (inactive) and 108% (inactive); in test [5], 99% (inactive) and 93.5% (inactive); in test [6], 93.8% (inactive) and 102% (inactive). Moreover, the growth was 73.1% (inactive) and 128% (inactive) in test [7]; 89.6% (inactive) and 102% (inactive) in test [8]; 91.2% (inactive) and 104% (inactive) in [9].
As to `O=C(c1ccncc1)c1c(Cc2ccccc2)ccc2ccccc12`, the growth is 69.7% (inactive) in test [1]; 90.6% (inactive) in test [2]; 64.5% (inactive) in test [3]; 107% (inactive) in test [4]; 93.8% (inactive) in [5]; 73.8% (inactive) in [6]. The growth was 104% (inactive) in test [7], 103% (inactive) in [8] and 94.6% (inactive) in test [9].
Take `O=C(NC(CSSCC(NC(=O)OCc1ccccc1)C(=O)O)C(=O)O)OCc1ccccc1` (configuration not stated): the growth in [1] is 95.4% (inactive) and 102% (inactive); in test [2] it was 83.3% (inactive) and 105% (inactive); in test [3], 67.6% (inactive) and 98% (inactive); in test [5], 88.6% (inactive) and 98.9% (inactive); in test [6], 72.1% (inactive) and 99.3% (inactive); in [7], 68.2% (inactive) and 99% (inactive). Besides, the growth in [8] is 87.3% (inactive); in test [9] it was 52.1% (inactive) and 82% (inactive).
Take `O=C(N=C1C(=O)C2(CCCCC2)C2(N=C(c3ccccc3)OC2=O)C12CCCCC2)c1ccccc1` (configuration not stated): the growth is 76% (inactive) in [1]; 77.8% (inactive) in test [2]; 58.5% (inactive) in test [3]; 86.2% (inactive) in [4]; 80.5% (inactive) in [5]; 70.9% (inactive) in [6]. Also, the growth in test [7] is 98.2% (inactive); in [8], 37.4% (inactive); in [9] it was 50.5% (inactive).
With `COc1ccc(/C=N/Nc2nc3ccccc3s2)cc1`, the growth was 117% (inactive) in test [1]; 89% (inactive) in [2]; 62.6% (inactive) in [3]; 112% (inactive) in test [4]; 90.6% (inactive) in test [5]; 79.9% (inactive) in [6]. The growth in test [7] is 115% (inactive); in test [8] it was 34.7% (inactive); in [9] it was 85.8% (inactive).
Take `COC1C(OC(N)=O)C(O)C(Oc2ccc3c(O)c(NC(=O)c4ccc(O)c(CC=C(C)C)c4)c(=O)oc3c2C)OC1(C)C` (configuration not stated): the growth in test [1] is 105% (inactive) and 111% (inactive); in test [2], 106% (inactive) and 97.3% (inactive); in test [3] it was 107% (inactive) and 96.9% (inactive); in [4], 115% (inactive) and 108% (inactive); in [5], 23.8% (inactive) and 101% (inactive); in test [6] it was 85.9% (inactive) and 101% (inactive). For the same molecule, the growth was 106% (inactive) and 70.8% (inactive) in test [7]; 90% (inactive) and 59.2% (inactive) in [8]; 75.4% (inactive) and 93.5% (inactive) in test [9].
Regarding `COc1ccc(CCN=Cc2ccc(Cl)cc2)cc1OC`, the growth in [1] is 98.4% (inactive); in test [2], 99.5% (inactive); in [3] it was 83.7% (inactive); in test [4], 107% (inactive); in test [5], 106% (inactive); in test [6], 101% (inactive). Also, the growth in test [7] is 95.3% (inactive); in test [8], 105% (inactive); in [9] it was 99.9% (inactive).
Consider `C=CCN1C(=O)c2ccccc2C1=O`, for which the growth in test [1] is 101% (inactive); in [2], 87.4% (inactive); in [3], 78.3% (inactive); in [4], 98.3% (inactive); in test [5] it was 102% (inactive); in test [6], 93.2% (inactive). Further, the growth was 92% (inactive) in test [7], 93.3% (inactive) in test [8] and 102% (inactive) in [9].
`CC1=CC(=O)c2cccc(NC3=NCCO3)c21`: the growth in [1] was 93.8% (inactive); in test [2], 95.1% (inactive); in test [3], 86.5% (inactive); in test [4], 98.3% (inactive); in test [5], 98.7% (inactive); in test [6], 94.2% (inactive). Also, the growth in test [8] was 108% (inactive); in test [9], 111% (inactive).
Consider `O=C1C2=C(Nc3cc(Cl)ccc3N2)OC1c1c[nH]c2ccc(COc3ccccc3)cc12` (configuration not stated), for which the growth was 86.7% (inactive) in test [1]; 71.3% (inactive) in test [2]; 51.2% (inactive) in [3]; 71.6% (inactive) in test [4]; 60% (inactive) in test [5]; 52.1% (inactive) in [6]. The figures for the growth in [7], in test [8] and in [9] were 102% (inactive), 64.1% (inactive) and 77.3% (inactive), respectively.
On to `S=c1ccc2ccccc2[nH]1`, for which the growth in test [1] is 97.9% (inactive) and 97.2% (inactive); in test [2], 101% (inactive); in test [3], 88.2% (inactive) and 80.9% (inactive); in [4], 105% (inactive) and 108% (inactive); in test [5], 101% (inactive) and 109% (inactive); in [6], 96.5% (inactive). Also, the growth is 110% (inactive) in test [7]; 103% (inactive) and 101% (inactive) in test [8]; 93.3% (inactive) and 100% (inactive) in [9].
In the case of `Cc1ccc(NC(=S)N/C=C(\c2ccccc2)S(=O)Cc2ccccc2)c(C)c1` (configuration not stated), the growth in test [1] was 103% (inactive); in test [2], 98.9% (inactive); in [3] it was 80.2% (inactive); in test [4] it was 109% (inactive); in test [5] it was 103% (inactive); in test [6], 87.5% (inactive). The growth was 103% (inactive) in [7] and 97.3% (inactive) in test [8].
As for `CCOC(=O)NC(N)=O`, the growth was 98.7% (inactive) and 126% (inactive) in [1]; 103% (inactive) and 98.1% (inactive) in test [2]; 86.6% (inactive) and 95.3% (inactive) in test [3]; 88.4% (inactive) in [4]; 100% (inactive) and 103% (inactive) in test [5]; 99.1% (inactive) and 101% (inactive) in test [6]. The growth in test [7] is 101% (inactive) and 104% (inactive); in test [8], 99.2% (inactive) and 99.3% (inactive); in test [9] it was 97.2% (inactive) and 106% (inactive).
On to `O=C1c2ccccc2CN1c1ccccc1`, for which the growth in test [1] was 70.6% (inactive); in test [2] it was 90.5% (inactive); in test [3], 121% (inactive); in test [4], 94.3% (inactive); in [5], 99% (inactive); in test [6], 102% (inactive). Moreover, the results for the growth in test [7], in [8] and in [9] were 101% (inactive), 106% (inactive) and 85.2% (inactive), respectively.
Regarding `N#Cc1c[nH]n2ccnc12`, the growth in test [1] is 105% (inactive); in test [2], 99.8% (inactive); in test [3], 94.7% (inactive); in test [4], 103% (inactive); in test [5] it was 112% (inactive); in [6], 104% (inactive). The growth is 117% (inactive) in test [7], 109% (inactive) in test [8] and 109% (inactive) in test [9].
For the molecule `COc1cc(NCCCCCCCNC(C)C)c2nccc(C)c2c1`, the growth is 103% (inactive) and 126% (inactive) in [1]; 78% (inactive) and 61.7% (inactive) in test [2]; 38.4% (inactive) and 47.1% (inactive) in test [3]; 90.3% (inactive) and 67.6% (inactive) in [4]; 91.8% (inactive) and 67.3% (inactive) in [5]; 87.7% (inactive) and 45.5% (inactive) in test [6]. Also, the growth in test [7] was 80.5% (inactive) and 49.2% (inactive); in test [8] it was 92.7% (inactive); in [9], 80% (inactive).
For the molecule `O=C(O)c1c2c(nc3ccccc13)Cc1ccccc1-2`, the growth in test [1] was 109% (inactive) and 122% (inactive); in test [2] it was 108% (inactive) and 87% (inactive); in test [3], 73.6% (inactive) and 63.6% (inactive); in test [4], 114% (inactive) and 101% (inactive); in [5], 103% (inactive) and 101% (inactive); in [6] it was 98% (inactive) and 86.2% (inactive). Further, the growth is 78.5% (inactive) and 95.6% (inactive) in test [7]; 91.1% (inactive) and 77.3% (inactive) in [8]; 96.2% (inactive) and 114% (inactive) in test [9].
On to `CN(C)c1ccc(C(=N)c2ccc(N(C)C)cc2)cc1`, for which the growth in test [1] is 22.1% (inactive) and 3.75% (active); in test [2], 40.8% (inactive) and 42.4% (inactive); in test [3], 50.1% (inactive) and 37.5% (inactive); in [5], 50.9% (inactive) and 49.9% (inactive); in test [6], 30.8% (inactive) and 19% (inactive); in [7], 15.2% (inactive) and -1.88% (active). The growth was 33.5% (inactive) in test [8]; 29.2% (inactive) and 16.8% (inactive) in test [9].
With `NC(=O)Cc1nc(O)cc(=O)[nH]1`, the growth in test [1] was 102% (inactive); in test [2] it was 96.2% (inactive); in [3] it was 95.4% (inactive); in test [4], 94% (inactive); in [5], 107% (inactive); in test [6], 99.2% (inactive). For the same molecule, the growth in [7] is 85.6% (inactive); in [8] it was 88.3% (inactive); in [9], 95.6% (inactive).
With `CC(=O)Nc1cscc1NC(C)=O`, the growth in test [1] was 139% (inactive); in test [2], 89.1% (inactive); in test [3], 93.3% (inactive); in test [4] it was 97.8% (inactive); in test [5], 96.3% (inactive); in [6], 73.1% (inactive). Further, the results for the growth in test [8] and in [9] were 89.2% (inactive) and 111% (inactive), respectively.
Take `CSc1nc(N)c(N)c(N)n1`: the growth is 104% (inactive) in test [1]; 99.4% (inactive) in test [2]; 93% (inactive) in test [3]; 111% (inactive) in [4]; 110% (inactive) in test [5]; 97.8% (inactive) in test [6]. In addition, the growth in [7] is 94.5% (inactive); in [8] it was 64.7% (inactive); in test [9], 83% (inactive).
Consider `COC(=O)c1nc(N)nc(C(=O)OC)c1C(=O)c1cccc2ccccc12`, for which the growth in test [1] was 106% (inactive); in test [2], 99.5% (inactive); in test [3], 89.7% (inactive); in [4], 97.5% (inactive); in test [5] it was 106% (inactive); in [6], 96.3% (inactive). Also, the growth in [7] is 105% (inactive); in [8], 101% (inactive); in [9], 112% (inactive).
With `COc1cc2c(cc1O)C(=O)CCCC2`, the growth in test [1] was 98% (inactive); in [2], 111% (inactive); in [3], 90.4% (inactive); in [4], 110% (inactive); in test [5], 96.9% (inactive); in [6], 73.3% (inactive). In addition, the growth in test [8] was 97.7% (inactive); in test [9] it was 83.9% (inactive).
